Measurements taken from PubChem BioAssay (Tox21).
Where “and” joins values, the source holds several entries; their conditions need not be identical. Equal values may be shown once. Results filed as inconclusive are left out. Some structures have more than one record in an assay (separate samples or runs), and their calls can disagree. Calls of active or inactive are those of the source. Unless noted, the call rests on the fitted dose curve; in most records, active means well fitted curve in the direction sought with a large enough effect in the repeat runs; inconclusive means weak or mixed curves; inactive means no such curve, though single readings can be large; an effect the other way counts as inactive or inconclusive.

Legend:
[1] = qHTS assay for small molecules that induce genotoxicity in human embryonic kidney cells expressing luciferase-tagged ATAD5 (AID 651632); further: nearly all actives have a fitted effect of over 15% in size; further: potency means the concentration at half of the fitted maximal effect
Outline: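 Concentration-response screen for ATAD5 upregulation in HEK293T luciferase reporter cells; 16 hr treatment at 37C, then luminescence after 30 min with Amplite at room temperature.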

[2] = qHTS assay for small molecule agonists of the p53 signaling pathway - cell viability (AID 651633; calls by dose curve; further: nearly all actives have a fitted effect of over 30% in size; further: potency means the concentration at half of the fitted maximal effect)
Outline: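 p53RE-bla cells, seeded at 4,000 per well and rested 5 h at 37 C/5% CO2, received compounds in DMSO for 16 h at 37 C. CellTiter-Glo was then added, and luminescence was read after 30 min at room temperature to gauge cytotoxicity.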

[3] = qHTS assay for small molecules that induce genotoxicity in human embryonic kidney cells expressing luciferase-tagged ATAD5 - cell viability (AID 651634; calls by dose curve; further: nearly all actives have a fitted effect of over 25% in size)
Outline: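 15.5 hr compound or vehicle exposure of HEK293T cells expressing luciferase-tagged ATAD5 at 37C; live-cell protease activity is read by fluorescence after 30 min of CellTiter-Fluor.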

[4] = qHTS assay for small molecule disruptors of the mitochondrial membrane potential - cell viability (AID 720634; calls by dose curve;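 further: human HepG2 liver cancer cells; series mostly up to about 83 µM; nearly all actives have a fitted effect of over 20% in size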)
Outline: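 In this qHTS format, HepG2 cells plated overnight were pinned with compound, incubated 1 hr, and assayed for ATP luminescence with CellTiter-Glo after m-MPI dye addition.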

[5] = qHTS assay to test for compound auto fluorescence at 535 nm (green) in HepG2 cells (AID 720675); further: potency means the concentration at half of the fitted maximal effect
[6] = qHTS assay to test for compound auto fluorescence at 460 nm (blue) in HEK293 cells (AID 720678)
Outline: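 Triamterene serves as the blue fluorophore standard. Compound signal at 405/460 nm is read in HEK293 wells (2,000 cells, 10% dialyzed FBS) after overnight treatment at 37C.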

[7] = qHTS assay to test for compound auto fluorescence at 460 nm (blue) in HEK293 cell free culture (AID 720681)
Outline: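 Test compounds were pinned into cell-free culture medium (DMEM with 10% FBS) and fluorescence was read directly at Ex/Em 405/460 nm. Signals were expressed as fluorescence equivalents of triamterene, with DMSO vehicle as control.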

[8] = qHTS assay to test for compound auto fluorescence at 590 nm (red) in HepG2 cell free culture (AID 720684)
Outline: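 Ex 540 / Em 590 nm read of compound in cell-free MEM (10% FBS). Rose Bengal sodium reference.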

[9] = qHTS assay to test for compound auto fluorescence at 460 nm (blue) in HepG2 cell free culture (AID 720685)
Outline: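 Cell-free plates of MEM plus 10% FBS received 23 nL compound or DMSO vehicle; blue-channel (405/460 nm) intensity scored against triamterene as reference fluorophore.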

[10] = qHTS assay to test for compound auto fluorescence at 535 nm (green) in HepG2 cell free culture (AID 720686); further: potency means the concentration at half of the fitted maximal effect
[11] = qHTS assay to test for compound auto fluorescence at 460 nm (blue) in HepG2 cells (AID 720687)
Outline: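 Cells (2,000/well in MEM with 10% FBS) attached overnight at 37 C, then were exposed to compound or DMSO for 1 hr at 37 C, 5% CO2. Fluorescence read at Ex/Em 405/460 nm, expressed as triamterene-equivalent signal.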

[12] = qHTS assay for small molecule disruptors of the mitochondrial membrane potential (AID 720635); further: potency means the concentration at half of the fitted maximal effect
Outline: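 HepG2 cells (2,000/well) attached overnight at 37C, then took compound for 1 hr at 37C, 5% CO2. Mito-MPS dye was added for 30 min; fluorescence was read at 490/535 nm (monomers) and 540/590 nm (aggregates).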

[13] = qHTS assay to test for compound auto fluorescence at 590 nm (red) in HepG2 cells (AID 720674)
Outline: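 Rose Bengal sodium served as the red fluorophore standard. HepG2 monolayers (overnight attachment, MEM with 10% FBS) were exposed to test compounds for 1 hr at 37 C and read at Ex 540/Em 590 nm.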

[14] = qHTS assay to test for compound auto fluorescence at 590 nm (red) in HEK293 cells (AID 720679)
Outline: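 We plated HEK293 cells in 10% dialyzed FBS medium, let them adhere for 4-5 hr, then added 23 nL compound. Overnight at 37C and 5% CO2 preceded fluorescence measurement at 540/590nm.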

[15] = qHTS assay to test for compound auto fluorescence at 535 nm (green) in HEK293 cells (AID 720680)
[16] = qHTS assay to test for compound auto fluorescence at 535 nm (green) in HEK293 cell free culture (AID 720682); further: potency means the concentration at half of the fitted maximal effect
Outline: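 DMEM + 10% FBS, cell-free; cpd or DMSO pinned in; Ex485/Em535 read; output as fluorescein-equivalent signal.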

[17] = qHTS assay to test for compound auto fluorescence at 590 nm (red) in HEK293 cell free culture (AID 720683)
Outline: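 Tox21 10K library compounds were pinned into cell-free DMEM with 10% FBS and fluorescence was read at excitation 540 nm. Activity is expressed as Rose Bengal sodium equivalency.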

[18] = molecular target: Glucocorticoid receptor (Homo sapiens) (UniProt P04150); assay: qHTS assay to identify small molecule agonists of the glucocorticoid receptor (GR) signaling pathway (AID 720691; active means well fitted activation curve with a large enough effect in the signal ratio in the repeat runs, not every such curve was filed as active; the % refers to the signal ratio; further: potency means the concentration at half of the fitted maximal effect)
Glucocorticoid receptor (Homo sapiens), sequence (P04150 whole entry, looked up): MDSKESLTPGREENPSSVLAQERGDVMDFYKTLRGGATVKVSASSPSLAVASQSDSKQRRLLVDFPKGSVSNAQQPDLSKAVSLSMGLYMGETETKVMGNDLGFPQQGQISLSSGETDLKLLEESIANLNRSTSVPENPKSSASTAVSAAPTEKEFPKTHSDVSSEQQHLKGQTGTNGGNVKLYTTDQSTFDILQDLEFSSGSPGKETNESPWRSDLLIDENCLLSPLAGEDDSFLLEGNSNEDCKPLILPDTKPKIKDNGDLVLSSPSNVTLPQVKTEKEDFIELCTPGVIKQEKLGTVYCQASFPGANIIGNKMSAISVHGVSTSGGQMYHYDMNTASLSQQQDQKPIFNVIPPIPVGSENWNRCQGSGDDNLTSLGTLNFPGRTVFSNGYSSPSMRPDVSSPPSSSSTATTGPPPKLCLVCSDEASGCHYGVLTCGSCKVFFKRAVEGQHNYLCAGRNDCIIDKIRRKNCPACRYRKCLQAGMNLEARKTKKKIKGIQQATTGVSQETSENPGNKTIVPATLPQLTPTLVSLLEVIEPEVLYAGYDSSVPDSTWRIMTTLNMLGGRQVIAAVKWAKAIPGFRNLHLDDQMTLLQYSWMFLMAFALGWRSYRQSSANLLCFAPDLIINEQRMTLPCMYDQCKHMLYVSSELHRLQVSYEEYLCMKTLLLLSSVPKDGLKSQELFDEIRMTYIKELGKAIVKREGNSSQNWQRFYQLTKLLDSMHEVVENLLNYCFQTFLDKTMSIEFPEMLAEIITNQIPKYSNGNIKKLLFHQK
Outline: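 Measures GR pathway activation through a GRE-beta-lactamase reporter stably integrated in HeLa cells, with 18 h compound treatment at 37 C and fluorescence detection using a FRET substrate.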

[19] = molecular target: Glucocorticoid receptor (Homo sapiens) (UniProt P04150); assay: qHTS assay to identify small molecule antagonists of the glucocorticoid receptor (GR) signaling pathway (AID 720692; active means well fitted inhibition curve with a large enough effect in the signal ratio in the repeat runs, not every such curve was filed as active; the % refers to the signal ratio; further: potency means the concentration at half of the fitted maximal effect)
Outline: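 Tox21 10K library screened in concentration-response for blockade of dexamethasone (5 nM final)-induced GRE-bla reporter activity in HeLa cells; 18 h treatment, fluorescence read.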

[20] = qHTS assay for small molecule agonists of the p53 signaling pathway (AID 651631; calls by dose curve; further: nearly all actives have a fitted effect of over 15% in size)
Outline: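 Testing took place in human colorectal HCT-116 cells with stable p53RE-driven beta-lactamase. After 16 h of compound exposure at 37 °C, a FRET substrate was added and fluorescence recorded 2 h later.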

Measured: Potency
On the % scale 0 is the no-effect control and ±100 the full control effect; tags describe the fitted curve by direction and shape or compound fluorescence and quenching.

CCCCc1oc2ccccc2c1C(=O)c1cc(I)c(OCCN(CC)CC)c(I)c1
inactive: [1] | [3] | [4] | [5] | [6] | [7] | [8] | [9] | [10] | [11]
active: [2] 26.6 µM and 48.9 µM

CCCCC(CC)COCC1CO1 (stereo unspecified)
inactive: [1] | [2] | [3] | [4] | [12] | [13] | [5] | [6] | [14] | [15] | [7] | [16] | [17] | [8] | [9] | [10] | [11] | [18] | [19]

O=C(c1ccccc1)c1ccccc1O
inactive: [1] | [4] | [13] | [6] | [14] | [15] | [7] | [8] | [9] | [10] | [11] | [18] | [19]

CCCc1c(OCCCCc2nn[nH]n2)ccc(C(C)=O)c1O
26.6 µM (active) and inactive: [2]
inactive: [1] | [4] | [6] | [14] | [15] | [7] | [16] | [8] | [9] | [10] | [11] | [18]
active: [12] 26.6 µM | [19] 23.9 µM

CN(C)C(=N)N=C(N)N
2.56 µM (active) and inactive: [18]
inactive: [2] | [3] | [4] | [5] | [6] | [15] | [7] | [16] | [17] | [8] | [9] | [10] | [11] | [19]

CC(C)OC(=O)C(C)(C)Oc1ccc(C(=O)c2ccc(Cl)cc2)cc1
inactive: [1] | [3] | [12] | [13] | [6] | [15] | [7] | [8] | [9] | [10] | [11] | [18] | [19]

Cc1cc2nc3c(=O)[nH]c(=O)nc-3n(C[C@H](O)[C@H](O)[C@H](O)CO)c2cc1C
active: [5] 35.5 µM [middle of 4 runs] | [16] 31.6 µM [fluorescent] [middle of 4 runs] | [10] 17.8 µM [fluorescent] and 39.8 µM [fluorescent] and 35.5 µM [fluorescent]
inactive: [1] | [2] | [3] | [4] | [13] | [6] | [14] | [7] | [17] | [8] | [9] | [11] | [18]

c1ccc2cc(Nc3ccc(Nc4ccc5ccccc5c4)cc3)ccc2c1
inactive: [1] | [2] | [4] | [6] | [14] | [7] | [8] | [9] | [10] | [11] | [18] | [19]

CCCCC/C=C/C=C/C=O
inactive: [1] | [4] | [13] | [5] | [6] | [14] | [15] | [7] | [16] | [8] | [9] | [10] | [11] | [18]
active: [2] 54 µM | [19] 49 µM

c1cc(N(CC2CO2)CC2CO2)ccc1OCC1CO1 (stereo unspecified)
inactive: [4] | [13] | [6] | [14] | [15] | [7] | [8] | [9] | [10] | [11]
active: [1] 13.7 µM and 17.2 µM | [2] 68.7 µM

Clc1nc(Cl)c(Cl)c(Cl)c1Cl
inactive: [1] | [2] | [3] | [4] | [13] | [5] | [6] | [15] | [7] | [17] | [8] | [9] | [10] | [11] | [18]
active: [19] 15.6 µM and 24.5 µM

CCCC(=O)O
inactive: [1] | [2] | [3] | [4] | [13] | [5] | [6] | [14] | [15] | [7] | [8] | [9] | [10] | [11] | [18] | [19]

Oc1ccc(O)cc1
active: [2] 21.1 µM and 13.6 µM and 17.2 µM
inactive: [1] | [3] | [4] | [5] | [6] | [14] | [15] | [7] | [16] | [8] | [9] | [10] | [11] | [18]

O=[N+]([O-])c1ccc2c(c1)Cc1ccccc1-2
inactive: [1] | [2] | [3] | [13] | [5] | [6] | [15] | [7] | [17] | [8] | [9] | [10] | [11] | [18]

CC(C(=O)O)c1cccc(C(=O)c2ccccc2)c1 (stereo unspecified)
inactive: [20] | [4] | [13] | [5] | [6] | [14] | [7] | [16] | [17] | [8] | [9] | [10] | [11]
